Laboratory results reported in PubChem BioAssay AID463 (The Scripps Research Institute Molecular Screening Center, 2006).
Out of some 56,000 compounds screened, about 710 (1.3%) were called active.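 How the source made its calls: active means inhibition above the mean inhibition of all tested compounds plus 3 SD (cut at about 28% in these data); inactive means the rest.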 This excerpt belongs to a sample that is enriched for actives.

Test: Jurkat cell viability reduction – Jurkat E6.1, 60K MLSMR library, cytotoxicity control, primary screen (AID 463)
Details: Jurkat E6.1 viability, ATP luminescence, 48 h; at 4 µM; active compounds read high

Structure (SMILES) | inhibition
O=C1CCC(C(=O)Nc2ccc(OC(F)F)cc2)N1 (stereo unspecified) | 0.7% (inactive)
COc1ccc(Nc2oc(-c3ccccc3Cl)nc2C#N)cc1 | 85.4% (active)
CCOC(=O)C1CCN(C(c2cc3cc(C)cc(C)c3[nH]c2=O)c2nnnn2C2CCCCC2)CC1 (stereo unspecified) | -0.3% (inactive)
O=C(Nc1cccc(F)c1)c1ccc(S(=O)(=O)N2CCCC2)cc1 | 1.7% (inactive)
CCN(CC)C(=O)CSc1nnc(-c2ccc(S(=O)(=O)NCc3ccccc3Cl)cc2)o1 | -7.3% (inactive)
CC1CCCCN1S(=O)(=O)c1ccc(C(=O)Nc2nnc(-c3cccs3)o2)cc1 (stereo unspecified) | 101% (active)
Cc1cc(Nc2cccc(C)c2C)n2ncnc2n1 | 2.2% (inactive)
CCC(C)Sc1nnc(-c2c[nH]c3ccccc23)n1CCOC (stereo unspecified) | 6% (inactive)
Cn1c(CN2CCOCC2)nc2cc(NC(=O)c3ccc(Cl)cc3)ccc21 | 86.9% (active)
CCn1nnc(NC(=O)c2cc(Cl)c(OC)c(Cl)c2)n1 | -2% (inactive)
COC(=O)C1C(=O)c2c([nH]c(C(=O)OCCSC)c2C)CC1C (stereo unspecified) | -3.9% (inactive)
Nc1nonc1-c1nc2ccccc2n1CCC(=O)O | 1.7% (inactive)
CC(=O)N1CCN(C(=O)c2cccc(S(=O)(=O)Nc3ccc(C)cc3)c2)CC1 | -0.6% (inactive)
O=C1c2ccccc2-c2ncnc3c(N4CCOCC4)cc(N4CCOCC4)c1c23 | 6.4% (inactive)
CCOC(=O)c1c(NC(=O)c2ccc(Br)o2)sc2c1CCCC2 | 6.2% (inactive)
Cc1ccccc1Cn1c(=O)[nH]c2ccccc21 | 5.4% (inactive)
CC1CCN(C(=O)Cn2cc(C(=O)c3ccco3)c3ccccc32)CC1 | 2.8% (inactive)
COc1ccc(-c2cc(C(F)(F)F)n3nc(C(=O)N4CCOCC4)c(Cl)c3n2)cc1 | -9.2% (inactive)
C=CCNC(=O)CCCOc1cccc(C)c1 | 4.8% (inactive)
COc1ccccc1N1CCN(Cc2nnnn2CCc2ccccc2)CC1 | -5.1% (inactive)
COc1ccc(-n2nnc3c(=O)n(CC(=O)OCc4ccccc4)cnc32)cc1 | 7% (inactive)
CCOc1ccc(Cn2nnc(C(=O)Nc3ccc(OC)cc3OC)c2N)cc1 | -5.8% (inactive)
C=CCSc1nc2c(c(=O)[nH]1)C(C(C)C)C(C#N)=C(N)O2 (stereo unspecified) | 0.8% (inactive)
CCC(=O)Nc1ccc2c(c1)nc(CCN1CCN(C)CC1)n2C | 7.5% (inactive)

Structure (SMILES) | inhibition
Cc1ccc(S(=O)(=O)NC(=O)N2CCCC(C)(C)C2)cc1 | -5.4% (inactive)
COc1ccc(C2=NOC(C(=O)NCc3ccco3)C2)cc1OC (stereo unspecified) | 85.8% (active)
COc1ccc(N(Cc2cc3cc(OC)ccc3[nH]c2=O)S(C)(=O)=O)cc1 | 8.7% (inactive)
CCCCNC(=O)CSc1nccn1Cc1ccccc1 | -7.9% (inactive)
COc1ccc(NS(=O)(=O)c2ccc(NC(C)=O)cc2)cc1OC | 31.3% (active)
COc1nc(Oc2ccc(=O)n(C)n2)nc(N(C)C)n1 | 4.9% (inactive)
CS(=O)(=O)N1CCN(C(=O)c2cc3ccccc3oc2=O)CC1 | -5.4% (inactive)
CCCc1[nH]nc2c1C(c1ccc(OC(=O)c3ccco3)cc1)C(C#N)=C(N)O2 (stereo unspecified) | 0.7% (inactive)
OCCNCCCCOc1ccccc1F | 3% (inactive)
CCOC(=O)c1c(-c2ccc(C)cc2C)csc1NC(=O)CSc1nnnn1C | 28.5% (active)
Cc1cc(/C=N/n2cnnc2)c(C)n1-c1ccc2ncccc2c1 | 1% (inactive)
CCOc1ccc(Nc2oc(Cc3ccccc3)nc2C#N)cc1 | -0.9% (inactive)
CCCC(=O)Nc1ccc(C(=O)NCCCn2ccnc2)cc1 | -15.7% (inactive)
O=C(O)Cc1ccc(NC(=O)C2CCCCC2C(=O)O)cc1 (stereo unspecified) | -4.1% (inactive)
Cc1ccc(-c2noc(CSc3nnnn3-c3ccccc3)n2)cc1 | -2.2% (inactive)
C=C(C)COc1ccc(-c2n[nH]c(C)c2-c2ccccc2OC)c(O)c1 | 5.8% (inactive)
COc1ccc(N=Cc2c(O)[nH]c3ccccc23)cc1OC | 39.2% (active)
C=CCn1c(CSc2nc3ccccc3s2)nnc1SCC(=O)NCc1ccco1 | 0.8% (inactive)
CCOc1ccc(-c2nnc(-c3ccco3)o2)cc1 | 8.6% (inactive)
O=C(c1ccccc1)c1cccn1CC(=O)N1CCN(c2ccc(F)cc2)CC1 | -0.4% (inactive)
CCOc1c(OC)cc(C2C(C#N)=C(N)Oc3n[nH]c(-c4ccncc4)c32)cc1OC (stereo unspecified) | -1.9% (inactive)
Cc1ccccc1OCC(=O)Nc1ccc(N2CCN(C(=O)C(C)C)CC2)c(Cl)c1 | 30.2% (active)
CCOc1cccc(-n2nnnc2-c2ccc(OC)cc2)c1 | 86.8% (active)
Cc1cc(C(=O)OCC(=O)NCc2ccco2)c(C)n1-c1ccccc1 | 75.4% (active)

Structure (SMILES) | inhibition
c1cnn(-c2cc(N3CCOCC3)ncn2)c1 | -0.2% (inactive)
CCC(c1nnnn1Cc1ccccc1)N(Cc1cc2cc(OC)ccc2[nH]c1=O)CC1CCCO1 (stereo unspecified) | -4.6% (inactive)
CCOC(=O)c1cnc(SCC(=O)NCc2ccco2)nc1N | -0.1% (inactive)
O=C(c1cccc(C(=O)N2CCN(c3ccc(F)cc3)CC2)c1)N1CCN(c2ccc(F)cc2)CC1 | 37.4% (active)
CCOc1cc(CN2CCN(C(=O)CC(C)C)CC2)ccc1OC | -0.1% (inactive)
CC(C)C1N=C2c3ccccc3N=C(SCC(=O)c3ccc(O)c(O)c3)N2C1=O (stereo unspecified) | 50.8% (active)
Cc1oc(C)c(C(=O)NCCCC(=O)O)c1C(=O)NCCCC(=O)O | -3.9% (inactive)
CCOc1cc(N2CCOCC2)c(OCC)cc1NC(=O)COc1cccc2cccnc12 | 37.5% (active)
CC(=O)Oc1ccc2c(C)c(CC(C)O)c(=O)oc2c1 (stereo unspecified) | -1.3% (inactive)
CCOc1ccc2nc(SC(CC)C(=O)Nc3cc(C)on3)sc2c1 (stereo unspecified) | 1% (inactive)
CC(C)Oc1ccc(C(=O)Nc2cc(=O)n(C)c(=O)n2C)cc1 | 2.6% (inactive)
CC(=O)OC(C(=O)NCCc1ccccc1)c1cccnc1 (stereo unspecified) | -5.8% (inactive)
O=C(Nc1nc(-c2ccc3c(c2)OCO3)cs1)c1ccncc1 | 44% (active)
CCn1c(=N)c(S(=O)(=O)c2ccc(F)cc2)cc2c(=O)n3ccccc3nc21 | -7% (inactive)
COc1c(C)cccc1C(=O)Nc1cc(Cl)ccc1N1CCOCC1 | -1% (inactive)
O=C1N(Cc2ccc3c(c2)OCO3)c2ccccc2C1(O)c1c[nH]c2ccccc12 (stereo unspecified) | -8.9% (inactive)
COc1ccc(C(=O)Nc2ccc3c(c2)OCO3)cc1OC | 16.3% (inactive)
COC(=O)COc1ccc(S(=O)(=O)N2CCOCC2)cc1 | -6.6% (inactive)
CC(C)(O)C#Cc1ccc(C(=O)N2CCC(C(N)=O)(N3CCCCC3)CC2)cc1 | -6.2% (inactive)
C=C(C)COc1ccc(-c2n[nH]c(C)c2-c2ccccc2)c(O)c1 | 22.9% (inactive)
COc1ccc2[nH]c3ccc(OC)cc3c2c1 | -4.4% (inactive)
CC1=NC2(CCCc3c2no[n+]3[O-])N(O)C1(C)C (stereo unspecified) | 12.1% (inactive)
COc1ccc(S(=O)(=O)N2CCOCC2)cc1C(=O)Nc1nc2ccccc2s1 | -2.5% (inactive)
CC1(C)CC(=O)C(C=NCCC2=CCCCC2)=C(O)C1 | 2% (inactive)

Structure (SMILES) | inhibition
NC(=O)CSC1=Nc2ccccc2C2=NC(CCC(=O)NCc3ccc(F)cc3)C(=O)N12 (stereo unspecified) | 4.5% (inactive)
COC(=O)C(C)n1cnc2c(nnn2-c2cccc(Cl)c2)c1=O (stereo unspecified) | 6% (inactive)
O=C(Cn1cnc2c(cnn2-c2ccc(F)cc2)c1=O)NCCc1ccccc1 | -3% (inactive)
CCN(CC)S(=O)(=O)c1cccc(C(=O)Nc2ccccc2)c1 | 29.7% (active)
O=C(Nc1ccccc1C(F)(F)F)c1cc(-c2ccc(O)cc2)on1 | 16.9% (inactive)
CN1CCN(c2ccc(NC(=O)COc3ccc(Cl)cc3Cl)cc2)CC1 | -0.1% (inactive)
Cc1cnc(C(=O)OCC(=O)Nc2ccc(Cl)cc2Cl)cn1 | 7.4% (inactive)
COc1ccc(N2C(=O)C3CCCN3C2c2cccs2)cc1 (stereo unspecified) | -7.9% (inactive)
Cc1ccccc1CN1CCN(C(=O)c2cccc(F)c2)CC1 | -5% (inactive)
CCOC(=O)COc1ccc(Cl)cc1C1NC(=O)NC(C)=C1C(C)=O (stereo unspecified) | -2.2% (inactive)
Cc1nc(CNS(=O)(=O)c2ccc(Oc3ccccc3)cc2)cs1 | 35.6% (active)
CCOC(=O)CSc1nnc(-c2cccc(Br)c2)o1 | -6.1% (inactive)
Cc1nc2ccc(NC(=O)N3CCC(c4ccccc4)C3)cc2nc1C (stereo unspecified) | -3.3% (inactive)
CN(C)c1ccnc2sc3c(=O)n(Cc4ccccc4)cnc3c12 | 14.6% (inactive)
Cc1cccc(NC(=O)c2ccccc2NC(=O)C(C)(C)C)n1 | 2.6% (inactive)
CCc1nnc(NC(=O)c2ccc(S(=O)(=O)NC3CCCCC3)cc2)s1 | 27.4% (inactive)
COc1ccc(NC(=O)c2cccc(NC(=O)c3ccco3)c2)c(OC)c1 | -4.5% (inactive)
Cc1ccc(OCC(=O)Nc2ccc(-c3nc4ncccc4o3)cc2)cc1 | -9.9% (inactive)
COC(=O)COc1ccc(S(=O)(=O)Nc2ccc(NC(C)=O)cc2)cc1 | -9.6% (inactive)
Cn1c(=O)cc(OCCCC(=O)N2CCN(Cc3ccc4c(c3)OCO4)CC2)c2ccccc21 | 1.1% (inactive)
O=C(CN1CCN(S(=O)(=O)c2ccc(F)cc2)CC1)Nc1ccccc1F | -6% (inactive)
CS(=O)(=O)c1ccc2nc(NC(=O)C3CCCCC3)sc2c1 | 5.6% (inactive)
Cc1cccc(-n2c(N)c(C(=O)N3CCN(C)CC3)sc2=S)c1 | 2.6% (inactive)
COc1cc(Cl)c(S(=O)(=O)n2cnc(C)c2)cc1Cl | 2.3% (inactive)
